This is part of a sample that, as a whole, favours compounds with a hit. Of some 83,000 tested, about 20% had one in any assay.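 Negative percent growth values reflect cell death: -40 means 40% of the cells present at the start died, and -100 means all died.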 Unmarked numbers belong to inactive results. Active and inactive are the calls of the source.

This experiment deals with RPMI-8226 leukemia. The experiment can be described thus: NCI-60 one-dose screen, 48 h (100 = growth as untreated, 0 = no growth, -100 = all killed). As to conditions: 10 µM unless noted. The procedure: Growth inhibition of the RPMI-8226 human tumor cell line is measured as a screen for anti-cancer activity. Cells are grown in 96 well plates and exposed to the test compound for 48 hours. Compounds are tested at a single concentration, which is 10^-5 M for most compounds. The reported endpoint is percent growth (GI% or GIPRCNT), where numbers from 0 - 100% represent growth inhibition, and numbers from -100% - 0 represent cell death. For example, a value of 40 represents 60% growth inhibition. A value of 0 means no net growth occurred over the course of the experiment. A value of -40 indicates 40% of cells at the beginning of the experiment died by the end of the experiment. A value of -100 means all cells are dead at the end of the experiment.
NCI-60 Human Tumor Cell Lines Screen was performed using the standard one-dose NCI protocol, which is described in more detail at https://dtp.cancer.gov/discovery_development/nci-60/default.htm.
Compounds with GIPRCNT values below 10 were considered active. Activity score was based on GIPRCNT using the following formula: […]
Score is 0 for GIPRCNT values of 100 or above, 50 for GIPRCNT values of 0, and 100 for GIPRCNT values of -100.
In the case of `CC1=C(NCCN2CCCC2)C(=O)c2c(OCc3cccc(Cl)c3)cccc2C1=O`, the growth is 60.9%.

In the case of `CC/C=C\C[C@H](F)C/C=C1/C(=O)C=C[C@@H]1C/C=C\CCCC(=O)O`, the growth was -3.41% (active).

With `COc1cc(-c2c3sc(=O)[nH]c3nc3c2c(=O)[nH]n3C(C)C)cc2c1OCO2`, the growth was 124%.

Take `Cn1c2c(Cl)c(Cl)ccc2c2ccn3c(=O)c4ccccc4nc3c21`: the growth is 98.8%.

For the molecule `O=C(N/N=C/c1ccc(O)cc1O)c1cccnc1`, the growth is 44.6%.

For the molecule `COc1cc(NC(N)=NCC(C)(C)COc2ccc(C(F)(F)F)cc2)cnc1C#N`, the growth was 46%.

In the case of `CS(=O)(=O)c1c(Nc2ccccc2)n[nH]c1N`, the growth was 97.8%.

On to `COC(/C=C/c1ccc([N+](=O)[O-])cc1)OC`, for which the growth is 70%.

For `C=C1CC2(OC1=O)C(=O)Nc1ccccc12` (stereo not given), the growth is 24.4%.

As to `Nc1cccc(-c2nc3sccn3c2-c2ccnc(NCCCNS(=O)(=O)c3ccc(C(F)(F)F)cc3)n2)c1`, the growth was -29.7% (active).

For `Cc1cc(=O)oc2cc(Oc3nc(-c4ccc(Cl)cc4)cn4c(-c5ccc(Cl)cc5)cnc34)ccc12`, the growth was 93.7%.

For `Nc1c(C(=O)Nc2cccc3c2OCCO3)sc2nc3c(cc12)C(=O)CCC3`, the growth was 33.7%.

For `CCOC(=O)CC(C)=N`, the growth was 113%.

As to `CCOC(=O)N1CCN(c2nc(Nc3cc(C)[nH]n3)c3ccccc3n2)CC1`, the growth is 37.3%.

Take `C=C1CCC2C3(C)COC(C)(C)OC3CCC2(C)C1C/C=C1/C(=O)OCC1OC(C)=O` (stereo not given): the growth was -42% (active).

On to `COc1ccc(C/C(C)=C(\c2ccc(OCCN3CCCCCC3)cc2)c2ccc(OC(=O)C3CCCCC3)cc2)cc1`, for which the growth was 40.1%.

In the case of `COc1ccc(-c2c3c(nc4n[nH]c(-c5ccc(Cl)cc5)c24)-c2ccccc2C(=O)C3=O)cc1`, the growth was -11.4% (active).

Turning to `CCOC(=O)c1cnc2ccc(Br)cc2c1Nc1cccc(S(=O)(=O)NC)c1`, the growth was 110%.

On to `C/C(=C(/c1ccc(O)cc1)c1ccc(OCCN(C)C)cc1)c1ccccc1`, for which the growth was 85.1%.

Consider `Cc1cccc(NC(=O)c2sc3nc4c(cc3c2N)C(=O)CCC4)c1`, for which the growth is 31.6%.

Consider `Nc1cc2ccncc2c2ccccc12`, for which the growth was 84.1%.

With `Cc1cc(Cl)ccc1Nc1nc(C(F)(F)F)ccc1C(=O)N/N=C/c1ccc(F)cc1`, the growth was -41.5% (active).

As to `COCCOC(=O)C1=C(C)NC(=S)NC1c1ccc2c(c1)OCO2` (stereo not given), the growth was 105%.

As to `S=c1[nH]nc(CSc2ncnc3c2c(-c2ccccc2)cn3-c2ccc(Cl)cc2)o1`, the growth was 98%.

For `C=CC[N+]1(CCO)CCN=C1CCCCCCCCCCCCC` (stereo not given), the growth is -39.5% (active).

In the case of `CCN(CC)C12CCCCC1(C)C(C#N)(C#N)C(C#N)=C(N)O2` (stereo not given), the growth was 125%.

For the molecule `O=c1c(/C=C/c2ccco2)nnc(SCCN2CCOCC2)n1/N=C/c1ccc([N+](=O)[O-])cc1`, the growth was 67%.

For `O=[N+]([O-])c1cccc(-c2nc3sccn3c2-c2ccnc(NCCCNS(=O)(=O)c3ccc(Br)cc3)n2)c1`, the growth was 9.86% (active).

As to `O=C(O)c1cccc2c1-c1ccccc1C2=O`, the growth was 124%.

Regarding `CC/C=C\C[C@H](O)C/C=C1/C(=O)C=C[C@@H]1C/C=C\CCCC(=O)OC(C)C`, the growth is -21.6% (active).

Consider `Nc1cccc(NC(=O)C(=O)Nc2cccc(N)c2)c1`, for which the growth was 88.1%.

In the case of `O=c1c2cccc3c(NC4CCCCC4)ccc(c32)c2nc3ccccc3n12`, the growth was 75.6%.

Turning to `CCN(CC)CC(O)CNc1c2ccc([N+](=O)[O-])cc2nc2cc(OC)c(OC)cc12` (stereo not given), the growth is -13.8% (active).

As to `N=c1c2ccccc2nc2n1CCCCC2`, the growth is 105%.

On to `COc1cc(C2C(C(=O)c3cccs3)=C(O)C(=O)N2CCN2CCOCC2)cc(OC)c1OC` (stereo not given), for which the growth is 108%.

Regarding `Cl/C(=N\Nc1ccccc1)c1ccccc1`, the growth was 104%.

Turning to `COc1ccc(-c2cn3c(-c4ccc(OC)cc4)cnc3c(Oc3ccc4c(C)cc(=O)oc4c3)n2)cc1`, the growth was 63.7%.

For `CN1CCN(c2ccc3nc(-c4ccc5nc(-c6ccc(OCCC(C)(C)C)cc6)[nH]c5c4)[nH]c3c2)CC1`, the growth is -50.1% (active).

With `Clc1cccc(Nc2nc(Nc3cnc4ccccc4c3)c3[nH]cnc3n2)c1`, the growth is 78.3%.

In the case of `CCN(CC)CCCC(C)Nc1ccnc2c(OC)cccc12` (stereo not given), the growth was 103%.

Source of the values: PubChem BioAssay (NCI).
